The campaign covered roughly 360,000 compounds. About 3,000 (0.83%) were called active. For the sample, actives were picked, then their nearest neighbours and some compounds at random. A number with no mark means an inactive call. Rule as the data show it: active = inhibition above about 50%; inactive = the rest.

DNA (cytosine-5)-methyltransferase 1 (Homo sapiens), sequence (P26358 504-1616 limits assumed): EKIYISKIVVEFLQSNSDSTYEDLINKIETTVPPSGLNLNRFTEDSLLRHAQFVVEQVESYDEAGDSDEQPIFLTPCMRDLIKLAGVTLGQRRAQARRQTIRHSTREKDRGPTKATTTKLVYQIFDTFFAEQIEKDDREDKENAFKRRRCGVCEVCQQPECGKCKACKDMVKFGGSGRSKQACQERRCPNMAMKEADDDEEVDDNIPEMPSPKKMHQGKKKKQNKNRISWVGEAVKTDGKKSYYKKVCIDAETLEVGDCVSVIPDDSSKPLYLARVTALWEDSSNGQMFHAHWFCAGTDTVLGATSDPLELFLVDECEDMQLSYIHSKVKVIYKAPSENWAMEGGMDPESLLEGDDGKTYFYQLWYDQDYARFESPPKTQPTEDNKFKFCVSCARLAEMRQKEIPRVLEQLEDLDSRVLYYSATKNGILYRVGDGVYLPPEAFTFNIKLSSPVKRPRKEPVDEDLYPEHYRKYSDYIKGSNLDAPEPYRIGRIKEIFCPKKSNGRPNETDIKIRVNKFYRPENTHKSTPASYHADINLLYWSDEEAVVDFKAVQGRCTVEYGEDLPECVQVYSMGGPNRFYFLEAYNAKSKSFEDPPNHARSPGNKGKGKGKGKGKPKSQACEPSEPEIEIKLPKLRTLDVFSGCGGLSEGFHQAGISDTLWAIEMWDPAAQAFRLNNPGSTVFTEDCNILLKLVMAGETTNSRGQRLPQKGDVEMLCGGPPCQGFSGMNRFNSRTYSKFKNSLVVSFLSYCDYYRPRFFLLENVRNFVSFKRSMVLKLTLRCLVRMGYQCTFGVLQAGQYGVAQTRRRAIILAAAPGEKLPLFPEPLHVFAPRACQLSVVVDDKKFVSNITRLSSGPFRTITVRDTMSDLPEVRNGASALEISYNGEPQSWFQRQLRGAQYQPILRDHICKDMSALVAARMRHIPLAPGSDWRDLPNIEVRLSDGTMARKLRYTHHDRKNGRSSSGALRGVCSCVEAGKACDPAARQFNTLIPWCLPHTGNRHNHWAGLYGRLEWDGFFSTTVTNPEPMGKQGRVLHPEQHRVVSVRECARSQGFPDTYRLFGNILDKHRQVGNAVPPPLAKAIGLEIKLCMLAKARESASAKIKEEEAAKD

This test has as its target DNA (cytosine-5)-methyltransferase 1 (Homo sapiens) (UniProt P26358). Briefly: human DNMT1 methyltransferase inhibitors, primary screen, biochemical, molecular beacon, fluorescence, HinP1I cleavage, uHTS (AID 588458). The following applies: at 10 µM, stronger effect = higher value.
Turning to `O=C1NCC(Nc2ccccc2)C(=O)N1` (configuration not stated), the inhibition (reported as % activation of signal) is 0.4%.
In the case of `CCOc1ccccc1NC(=S)C(=C([O-])c1ccc2c(c1)OCCO2)[n+]1ccc(CC)cc1`, the inhibition (reported as % activation of signal) was -14.6%.
The result for `Cc1ccc(C(=O)NNC(=O)c2cc3cc4ccccc4nc3s2)cc1` reads 54.4% (active); that for `Cc1cc(C(=O)OCC(=O)NCc2ccco2)c(C)n1-c1ccccc1`, 55.9% (active).
To `CC1=C(C(=O)N2CCOCC2)CC(CC(=O)NCc2cccs2)C(=O)N1CCCN1CCCC1=O` (configuration not stated) belongs 6.83%; to `S=C(NCCCc1ccccc1)Nc1ccc(Br)cc1`, 6.06%.
In the case of `O=C(Nc1ccc(C(=O)NCc2ccccc2Cl)cc1)C1=CSCCO1`, the inhibition (reported as % activation of signal) is -10.3%.
Regarding `CCCc1nc(-c2cc3cc(C)ccc3[nH]c2=O)no1`, the inhibition (reported as % activation of signal) is -2.69%.
`COCCNC(=O)CN(Cc1ccco1)C(=O)CCC(=O)Nc1nccs1`: the inhibition (reported as % activation of signal) is 0.73%.
The result for `FC(F)(F)c1ccc(-c2cccc3c2C2CC3CCN2Cc2ccccc2)cc1` (configuration not stated) reads 5.02%; that for `CCN(CC)P(=O)(C(NC(=O)OC)C(F)(F)C(F)(F)C(F)(F)C(F)F)N(CC)CC` (configuration not stated), 0.14%.
On to `Cc1nn(C)cc1N1C(=O)c2cccc3c(N)ccc(c23)C1=O`, for which the inhibition (reported as % activation of signal) is 65% (active).
To `CCCS(=O)(=O)NC(=O)C1(C)CCN(C(=O)c2sccc2C)C1` (configuration not stated) belongs -0.36%.
To `CC(=O)c1ccc(NC(=O)c2ccc3c(Cl)c4c(nc3c2)CCCC4)cc1` belongs 76.2% (active); to `CC(C)(C)NC(=O)COC(=O)c1cc(Cl)ccc1[N+](=O)[O-]`, 6.7%.
The result for `Cn1cnc(C(F)(F)F)c1-c1ccc([N+](=O)[O-])cc1` reads 3.01%; that for `NC(=O)C1CCCN(CC(=O)N2CCN(c3ccccc3)CC2)C1` (configuration not stated), 1.67%; that for `O=C(NNc1c2ccccc2nc2ccccc12)c1cc2ccccc2cc1O`, -19.2%.
With `CC(CO)N1CCS(=O)(=O)CC1` (configuration not stated), the inhibition (reported as % activation of signal) is 4.55%.
The result for `O=C(CCc1nnc2ccc(NCc3ccco3)nn12)Nc1cc(F)ccc1F` reads 29.7%; that for `O=C(CN1C(=O)c2cccnc2Oc2ccc(Cl)cc21)NCCc1ccccc1`, -0.09%.
The result for `O=C(Nc1ccnn1C1CCN(Cc2cccc(OCCO)c2)CC1)C1CCCC1` reads -0.78%; that for `O=C(NNC1=NCCC1)c1cccc(S(=O)(=O)N2CCCCC2)c1`, 2.1%; that for `COc1cc(OC)cc(-c2sc3ccc(OC)cc3c2-c2ccc3cc[nH]c3c2)c1`, -17.8%.
Take `COC(=O)c1ccc(C(NC(=O)OCc2ccccc2)/C(F)=C/[C@@H](C)C(=O)O)cc1` (some centres not stated): the inhibition (reported as % activation of signal) was 2.04%.
To `O=C(O)C(c1ccccc1)N1C(=O)/C(=C\c2ccc(-c3cccc(Cl)c3)o2)SC1=S` (configuration not stated) belongs 79.8% (active).
The result for `COc1cc(C2C(N3C(=O)c4ccccc4C3=O)C(=O)N2c2ccc(C)c(C)c2)cc(OC)c1OC` (configuration not stated) reads -2.9%; that for `Cc1ccccc1CSCC(=O)NC(=O)NC(C)(C)C`, -1.56%; that for `O=C(NC1CCCC1)C(NS(=O)(=O)c1ccc(Br)s1)c1ccccc1` (configuration not stated), 3.01%.
The result for `O=C(NCc1ccncc1)c1ccc(NS(=O)(=O)c2cccc([N+](=O)[O-])c2)cc1` reads -0.75%.
As for `N#Cc1ccccc1CN1C(=O)S/C(=C/c2cccn2-c2cccc(C(=O)O)c2)C1=O`, the inhibition (reported as % activation of signal) is 102% (active).
To `COc1ccccc1NC(=O)Nc1nnc(Cc2ccc(F)cc2)s1` belongs 9.56%; to `CC(C)CCSc1ncnc2c1oc1nc3c(cc12)COC(C)(C)C3`, 0.16%.
Regarding `CC1CCN(C(=O)CCc2nnc3ccc(NCc4ccco4)nn23)CC1`, the inhibition (reported as % activation of signal) was -2.17%.
To `C=Cc1ccc(C(=O)N2CCCC(CCC(=O)N3CCN(c4ccccn4)CC3)C2)cc1` (configuration not stated) belongs 80.1% (active); to `CN(C)CCNC(=O)c1cccc(-c2cnc3c(NC=O)cc(-c4cccc(C(F)(F)F)c4)cn23)c1`, -1.67%; to `NC1=CC(=O)C(=O)c2cccnc21`, 100% (active).
`CC(C)C1CC2=C(C(=O)OC(C)(C)O2)C(c2ccc(F)cc2)O1` (configuration not stated): the inhibition (reported as % activation of signal) is 0.41%.
Turning to `O=C(NCc1cccs1)c1cc(-c2ccccn2)nc2ccc(Br)cc12`, the inhibition (reported as % activation of signal) is 18.8%.
For `COc1ccc(NC(=O)CN(C)C(=O)c2cc(C3CC3)nn2-c2ccccc2)cc1`, the inhibition (reported as % activation of signal) was 61.4% (active).
To `CCCc1cc(=O)[nH]c(SCC(=O)Nc2sc3c(c2C#N)CCCC3)n1` belongs -0.63%; to `CCN1C(=O)c2cccc3c(S(=O)(=O)Nc4ccccc4O)ccc1c23`, -3.81%; to `Cc1nn(C)cc1CNC(=O)Nc1ccc(Cl)cc1`, -5.06%.
The result for `Cc1ccc(NS(=O)(=O)c2c(C)[nH]c(C)c2C(=O)N2CCCCC2)c(C)c1` reads 12.2%; that for `Cc1cc(=O)oc2cc(OCC(=O)Nc3nnc(C4CC4)s3)ccc12`, -3.06%.
To `CCOc1ccc(CN2CCC(n3nccc3NC(=O)C3CC3)CC2)cc1CO` belongs 55.5% (active); to `CCCn1nnnc1NCc1ccc(CC)cc1`, 0.45%.
